Bioassay records as filed in PubChem BioAssay.
Calb FLC – affects C. albicans growth with fluconazole | C. albicans CaCi-2 (fluconazole-resistant clinical isolate) + fluconazole, Alamar Blue growth, 48 h | growth inhibition, % (no concentration beside the values) | 300,000 compounds, 0.57% hits;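 active means growth inhibition above about 58% in most replicates, limit read from the data, passing the limit was not always enough; inconclusive means exactly half the replicates above a set limit; inactive means most replicates below a set limit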;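 further: all wells also contain fluconazole at 8 µg/ml as a sub-toxic cotreatment; 0% = median of DMSO wells and 100% = median of geldanamycin control wells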
Efflux pump mplx – blocks antifungal efflux pumps in multiplex yeast assay | S. cerevisiae Candida pump triplex, Nile Red efflux | AID 485275 | inhibition, % at 10 µM | 330,000 compounds, 0.44% hits;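 active means plate passing quality check with inhibition over a set limit, or well fluorescence over plate mean plus 4 SD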;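 further: Nile Red retained in pooled yeast measured as flow cytometry median fluorescence; 0% = buffer negative control and 100% = Enniatin B positive control; higher means more Nile Red kept so more efflux inhibition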
Cardio protect – modulators protecting cardiomyocytes from myocardial damage. H9c2 cardiomyocytes, H2O2 injury protection, ATPLite, 2 h. protection from H2O2 cell death, % at 20 µM. 360,000 compounds, 0.63% hits. AID 588492;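 active means compounds giving at least 50% protection of heart cells from peroxide-induced death in the single-dose screen, raw or plate-pattern-corrected value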;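 further: 0% = DMSO wells with peroxide and 100% = DMSO wells without peroxide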
PHOSPHO1 block – PHOSPHO1 (human) inhibition; 290,000 compounds, 1.1% hits; recombinant PHOSPHO1, absorbance phosphatase assay; inhibition, % at 13.3 µM; AID 1565; in the data active means inhibition above about 60%
Target sequence (Q8TCT1 whole entry, looked up): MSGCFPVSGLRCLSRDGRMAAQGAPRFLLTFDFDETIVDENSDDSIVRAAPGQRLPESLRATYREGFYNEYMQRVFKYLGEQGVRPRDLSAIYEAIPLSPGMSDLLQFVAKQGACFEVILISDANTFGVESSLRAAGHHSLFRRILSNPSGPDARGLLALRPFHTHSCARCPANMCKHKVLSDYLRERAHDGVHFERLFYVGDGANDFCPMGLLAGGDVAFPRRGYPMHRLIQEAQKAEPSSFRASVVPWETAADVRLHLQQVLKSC
Cl transport mod – modulates chloride dependent transport by human KCC2; Q9H2X9; KCC2 cells, thallium flux FluoZin-2 fluorescence; B-score of Tl+ flux slope (higher = more flux/activation; lower = inhibition) at 10 µM; 190,000 compounds, 2.2% hits; AID 1456;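 active means thallium flux slope and its plate-corrected score both differing from the plate sample mean at a set confidence after two filtering rounds, in either direction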;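 further: slope of fluorescence scaled to starting intensity during 10 to 20 s after thallium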
KCC2 secondary – KCC2 (human) modulation, secondary assay; HEK293-KCC2, thallium flux, FluoZin2 fluorescence; active compounds read high; 3,700 compounds, 15% hits; normalised thallium flux (F/F0 slope) at 10 µM; shares compounds with Cl transport mod;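 active means thallium flux slope above the same plate's solvent-only control mean plus 3 SD; inconclusive means the two replicate wells disagree; inactive means no significant difference from solvent-only control wells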
KCC2 bumet counter – thallium flux despite bumetanide block in KCC2 cells, secondary assay 3 | normalized thallium flux at 10 µM | HEK293-KCC2 + bumetanide/ouabain, thallium flux FluoZin2; active compounds read high | shares compounds with Cl transport mod | 3,700 compounds, 49% hits;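 active means thallium entry rate above the same plate's blocked-transporter control wells by more than 3 SD; inconclusive means the two repeat wells disagree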;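 further: raw slope of fluorescence over initial fluorescence between 10 and 20 s after thallium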
KCC2 sec2 – KCC2 (human) modulation, second secondary assay; shares compounds with Cl transport mod; HEK293-KCC2, thallium flux FluoZin2 fluorescence; actives lie on both sides; F/F0 rise rate, 10–20 s post-thallium; normalized thallium flux at 10 µM; 3,700 compounds, 23% hits;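 active means thallium flux slope more than 3 SD above or below the plate's solvent-only control mean, mostly below; inconclusive means the two repeat wells disagreed; inactive means no significant shift from solvent-only controls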;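 further: raw slope with 0.1% DMSO as baseline and bumetanide as block control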
HEK counter1 – parental HEK flux effect, counter-screen | 3,700 compounds, 46% hits | thallium flux rate (normalised fluorescence) at 10 µM | shares compounds with Cl transport mod | HEK293 parental cells, thallium flux FluoZin2, ouabain; baseline-ratio fluorescence slope, 10–20 s after thallium;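 active means thallium flux rate significantly above the same plate's solvent-only control wells, beyond their mean plus 3 SD; inconclusive means the two replicate wells gave conflicting results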
KCC2 ouabain – modulates human KCC2 on retest with ouabain; raw Tl+ flux slope (below DMSO = inhibition, above = activation) at 10 µM; 3,700 compounds, 48% hits; shares compounds with Cl transport mod; HEK293-KCC2, thallium flux FluoZin2 fluorescence; bidirectional: low = inhibitor, high = activator; AID 1717;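 active means thallium flux slope beyond 3 SD from same-plate DMSO control mean in most replicates, usually higher, sometimes lower; inconclusive means repeat tests gave conflicting results; inactive means no significant difference from controls in most replicates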;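 further: slope of initial-normalized fluorescence between seconds 10 and 20 after thallium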
HEK293 Tl flux2 – acts in parental HEK cells, second KCC2 counter-screen; 3,700 compounds, 33% hits; AID 1718; thallium flux slope at 10 µM; shares compounds with Cl transport mod; HEK293 parental, thallium flux FluoZin-2 fluorescence slope;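 active means thallium flux slope above the same plate's solvent-control mean plus 3 SD in both duplicate wells; inconclusive means duplicate wells that disagreed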;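 further: run without ouabain in cells lacking the KCC2 cotransporter; slope of fluorescence scaled to its starting value between 10 and 20 s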
Active calls of the source: *; ? = inconclusive; / = no result shown. Compounds with a hit are over-represented: about 3.3% of the library has one in this group of screens.

SMILES	Calb FLC	Efflux pump mplx	Cardio protect	PHOSPHO1 block	Cl transport mod	KCC2 secondary	KCC2 bumet counter	KCC2 sec2	HEK counter1	KCC2 ouabain	HEK293 Tl flux2
CCCNC(=O)C1(C)CCCN(C(=O)c2cccc(OC(F)(F)F)c2)C1 (centres undefined)	/	/	-2	/	/	/	/	/	/	/	/
COC(=O)c1sc(NC(=O)c2ccc(Cn3cc(Cl)cn3)o2)c(C#N)c1C	3	0	-12	37	/	0.008	0.007	0.029	0.0064	0.042*	0.01
COc1ccccc1/C=C/C=N/n1c(-c2ccc(Cl)cc2)n[nH]c1=S	1	0	-2	19	13*	0.0092	0.023*	0.03	0.011*	0.031*	?
O=C(NC(=S)NN1CCCCC1c1cccnc1)c1ccc(Cl)cc1Cl (centres undefined)	26	0	-3	43	9.1*	0.012*	0.021*	0.035	0.012*	?	?
COc1ccc(NC(=O)NC2(C(=O)N3CCCC(C)C3)CCCCC2)cc1 (centres undefined)	-6	0	5	37	/	/	/	/	/	/	/
Cc1onc(-c2c(F)cccc2Cl)c1C(=O)OCC(=O)c1c[nH]c2ccccc12	-4	0	-5	40	0.081	/	/	/	/	/	/
O=C(NC(=S)NNC(=O)c1cccs1)c1ccco1	-3	0	1	27	3.6*	0.018*	0.029*	0.038	0.019*	0.036*	0.013*
O=C(NCc1ccc(Cl)cc1)c1n[nH]c([N+](=O)[O-])c1Cl	97*	0	-1	-5	-3.8*	0.0073	0.0057*	?	?	0.016	0.01
Cc1nc2ccccn2c1CN(C)C(=O)C1CCC(=O)N(Cc2cccc(F)c2)C1 (centres undefined)	-1	0	1	12	/	/	/	/	/	/	/
CCCCCC(=O)N1C[C@H](O)[C@@H](n2cc(COC(=O)c3ccccc3)nn2)C[C@@H]1c1ccc(OC)cc1	/	/	1	/	/	/	/	/	/	/	/
COC(=O)[C@]1(C)N[C@H](CN(C)C(=O)Nc2ccc(Cl)cc2)[C@@H]2C(=O)N(C)C(=O)[C@@H]21	/	0	2	/	/	/	/	/	/	/	/
O=[N+]([O-])c1ccc(/C=N/Nc2nc(N3CCCC3)nc(N3CCCC3)n2)o1	?	0	17	13	6.1*	0.0053	0.0044	0.029	0.0078	0.018	0.011
CCCCn1nnnc1NCc1cc(OC)c(OC)cc1OC	-11	0	-3	6	4.9*	0.0092	0.0061	0.031	0.007	0.019	0.01
CN(Cc1ccccc1)C(=O)CSc1nc2ccccc2c(=O)n1Cc1ccco1	-9	0	28	-16	-3.5*	0.0072	0.0031*	0.026*	0.0058*	0.015*	?
CCN(CC)c1ccc(NC(=S)NC(=O)c2cccs2)cc1	58	0	-13	22	21*	0.016*	0.079*	0.038	0.084*	0.051*	0.02*
O=C(O)c1ccc(C[n+]2c(-c3ccccc3)csc2Nc2ccccc2)cc1	4	0	-5	-9	-3.6*	0.0088	?	0.031	0.0073	0.016*	0.01
COc1ccc(C2C(C(N)=O)=C(C)Nc3nc(-c4ccccc4)nn32)cc1OC (centres undefined)	10	0	4	-1	5.5*	0.0069	?	0.029	0.0082	0.019	?
CC(C)(C)c1ccc(-c2n[nH]c(=S)n2/N=C/c2ccncc2)cc1	16	0	-5	48	5.6*	0.011	0.018*	0.032	0.013*	?	0.011
O=[N+]([O-])c1ccc(NC2CCN(Cc3ccccc3)CC2)c([N+](=O)[O-])c1	6	0	-3	37	-5.2*	0.006	0.0046	0.022*	0.0073	?	0.011
Cc1ccsc1C(=O)NNC(=O)c1cccc(S(=O)(=O)N2CCCC2)c1	/	0	5	/	/	/	/	/	/	/	/
Cc1c(Cl)cccc1NC(=O)COC(=O)c1c2c(nc3ccccc13)CCN(Cc1ccccc1)C2	-12	0	46	-12	0.94	/	/	/	/	/	/
COc1cccc(NC(=O)CN(C)C(=O)c2cc(S(=O)(=O)N3CCCCCC3)ccc2OC)c1	/	0	0	/	/	/	/	/	/	/	/
Cc1onc(-c2ccccc2)c1C(=O)NNC(=S)NC(=O)c1ccc2c(c1)OCO2	4	0	17	-27	16*	0.014*	0.034*	0.036	?	0.03*	?
Cc1oc2cc(O)ccc2c(=O)c1-c1cnn(-c2ccccc2)c1	1	0	10	-14	-0.32	/	/	/	/	/	/
O=C(CN1C(=O)NC(c2ccccc2)(c2ccccc2)C1=O)NCc1ccco1	/	0	-6	/	/	/	/	/	/	/	/
SMILES	Calb FLC	Efflux pump mplx	Cardio protect	PHOSPHO1 block	Cl transport mod	KCC2 secondary	KCC2 bumet counter	KCC2 sec2	HEK counter1	KCC2 ouabain	HEK293 Tl flux2
NCCCCCNC(=O)c1[nH]cnc1C(=O)N[C@@H](Cc1ccccc1)C(=O)OCc1ccccc1	/	0	11	/	/	/	/	/	/	/	/
COc1ccccc1N(C)S(=O)(=O)c1ccc(C(=O)NCC2CCCCC2)cc1	/	0	-11	/	/	/	/	/	/	/	/
Cc1ccc(-c2nnc(CSc3nnc4c5c(C)c(C)sc5nc(C(C)C)n34)o2)cc1	/	/	/	11	/	/	/	/	/	/	/
CC(=O)CSc1nnc2c3ccccc3nc(C(C)(C)C)n12	17	0	3	-1	1.5	/	/	/	/	/	/
CN(C(=O)CSc1nc2cc(Cl)ccc2c(=O)n1Cc1ccco1)C1CCS(=O)(=O)C1 (centres undefined)	31	0	14	24	12*	0.011	0.014*	0.032	0.016*	?	0.012
CC1=C(C(=O)Nc2ccccc2)C(c2ccco2)C(C#N)=C(SCc2ccccc2)N1 (centres undefined)	5	1	/	-8	/	0.0075	0.0043	0.03	0.0078	0.019	0.011
Cc1ccc(-n2nnnc2SCC(=O)NC2CCCc3ccccc32)c(C)c1 (centres undefined)	3	-2	-11	-9	-0.7	/	/	/	/	/	/
Cc1nn(C)c(C)c1/C=C1/SC(=S)NC1=O	25	0	-4	30	-4*	0.01	0.0056	0.026*	0.0079	0.014*	0.011
CCCNC(=O)c1cccc(Cn2nc(C)c(Br)c2C)c1	-9	0	-15	6	-2.5	/	/	/	/	/	/
CCOC(=O)c1cc2c(ccn2-c2ccc(F)cc2)n1CC(=O)N(CC)CC	33	0	-18	18	-5.5*	0.015	0.0036	0.023*	?	0.012*	0.009
O=C(COC(=O)Cc1ccccc1F)Nc1ccc(F)cc1F	-9	0	13	34	0.4	/	/	/	/	/	/
CCCCCC/C=N/Nc1nnc(Cc2ccc(OC)c(OC)c2)c(=O)[nH]1	5	0	-4	39	/	/	/	/	/	/	/
